SMILES strings stand for the structures. Compounds without any hit were thinned out: in the full panel of roughly 83,000, 20% have a hit.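 Method: cells in 96-well plates; compound added at one concentration; 48 h incubation; percent growth measured; values under 10 scored active.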 Values without a mark were called inactive. Calls of active or inactive are those of the source.

In this assay the test system is MDA-MB-468 breast. As to the kind of experiment: NCI-60 one-dose screen, 48 h (100 = growth as untreated, 0 = no growth, -100 = all killed). The settings on record: 10 µM unless noted.
For `O=c1ccc2cc3ccccc3cc2[nH]1`, the growth was 99%. As for `CC1(C)C(N)=Nc2cc(OCCCN3Cc4ccccc4C3)c(OCC3CC3)cc21`, the figure is 47.3%; as for `C[n+]1c(/C=C\C=C\N2CCCCC2)sc2ccccc21`, -17% (active); as for `Cc1ccc(C(=O)c2ccc(CC(=O)N/N=C/c3ccc(O)cc3O)n2C)cc1`, 46.8%.

Regarding `O=c1c(-c2nc3ccccc3[nH]2)cc2ccccc2n1Cc1cn(Cc2ccc(N3CCOCC3)cc2)nn1`, the growth was 64.3%. As for `COC(=O)c1c2c(n3ccccc13)C(=O)c1ccccc1C2=O`, the figure is 95.7%; as for `Nc1c(C(=O)Nc2cccc(Cl)c2Cl)sc2nc3c(cc12)C(=O)CCC3`, 71.8%; as for `COc1cc2c3c(cc4c5c(ccc4c3c1OC)OCO5)N(CCN(C)C)C2=O`, -48.8% (active). As for `CCCSc1ccc2nc(NC(=O)OC)[nH]c2c1`, the figure is -7.05% (active); as for `Cc1c2cnccc2c(C)c2c1oc1ccccc12`, 82.6%; as for `C[C@H](CCC(=O)O)[C@H]1CC[C@H]2[C@@H]3CC[C@@H]4/C(=C\c5ccco5)C(=O)/C(=C\c5ccco5)C[C@]4(C)[C@H]3CC[C@]12C`, 41.1%. As for `Clc1ccc(CNc2ccc3nc(CCC4CCCCC4)[nH]c3c2)cc1`, the figure is -43.5% (active); as for `COc1ccc(/C=N/C2=C(C#N)C(c3cccc(Cl)c3)c3c(ccc4ccccc34)O2)cc1` (configuration not stated), 3.32% (active); as for `CCCCC/C(C=C(C#N)C#N)=C/c1ccccc1`, 97.9%. `O=[N+]([O-])c1cccc(C(c2ccccc2)c2ccccc2)c1`: the growth was 93.9%.

In the case of `Oc1ccc(N=Nc2ccc(N=Nc3ccccc3)cc2)cc1`, the growth is 83.1%. `Cc1ccc(-c2ccc(Nc3ccccc3)nn2)cc1S(N)(=O)=O`: the growth is 64%. As for `CCCC[n+]1ccc(SCC(=O)n2ccc3ccccc32)c2ccccc21`, the figure is 52.1%; as for `O=S(=O)(c1ccc(OCCO)cc1)c1ccc(OCCO)cc1`, 101%; as for `Cc1nc2ccc(Cl)cn2c1-c1nnc(SCc2ccc([N+](=O)[O-])cc2)o1`, 48.9%. As for `COc1ccc(-c2nc(C#N)c(NCC(c3ccco3)N3CCCC3)o2)cc1` (configuration not stated), the figure is 49.2%. On to `N#Cc1cccc(CN2CCC3=C(C2)C(=O)N(Cc2ccc(Cl)cc2)C2=NCCN23)c1`, for which the growth was -14.9% (active). As for `CCCCCCNC(=O)Oc1ccc(/C(=C(/CC)Cc2ccccc2)c2ccc(OCCN3CCCCC3)cc2)cc1`, the figure is 86.3%; as for `Cc1onc(-c2ccccc2)c1C(=O)N/N=C/c1cc(Cl)cc(Cl)c1O`, 24.7%; as for `Oc1c(C(c2ccc(F)cc2)N2CCCCC2)ccc2cncnc12` (configuration not stated), -2.7% (active). As for `Cc1nc2ccccc2c(=O)n1-c1cccc(OCc2cn(-c3cccc(O)c3)nn2)c1`, the figure is 87.7%; as for `CC(=O)Nc1ccc(C=Nc2ccc3ccccc3c2)cc1`, 107%.
